Laboratory results as given in the supplement of paper PMC11732987, “Enantioselective OTUD7B fragment discovery through chemoproteomics screening and high-throughput optimisation” (Communications Chemistry, 2025).

Columns and labels:
Assay in all cases: log2 ratio of Biotin-Ahx-Ub-VS probe labelling (compound/DMSO); higher = less target engagement, active = hit call of the paper (q ≤ 0.05, log2 ratio ≤ -1)
Details in all cases: treatment time: 3 h
[1] = compound: CCC1N(CCc2sccc12)C(=O)CCl
Outline: (§1)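 HEK293T lysate (495 µg per sample, in Tris/CHAPS/IGEPAL buffer with protease inhibitors) was treated in triplicate with compound at 50 or 200 µM or with DMSO for 3 h. It was then treated with Biotin-Ahx-Ub-VS (0.5 µM final) for 1 h. Labelled DUBs were NeutrAvidin-enriched, digested with LysC and trypsin, and run by diaPASEF LC-MS/MS. Median-normalised label-free quantities gave average log2 ratios compound/DMSO by unpaired t-test, using proteins with ≥2 unique peptides.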

[2] = compound: CN1c2ccccc2C(CS1(=O)=O)NC(=O)CCl
Outline: as §1

[3] = compound: Cl.ClCC(=O)N1CCc2ncncc2C1
Outline: as §1

[4] = compound: Cl.Cn1ncc2C(CCCc12)NC(=O)CCl
Outline: as §1

[5] = compound: ClCC(=O)NC1CCOc2ccccc12
Outline: as §1

[6] = compound: ClCC(=O)NC1CCCc2ccccc12
Outline: (§2)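 HEK293T lysate (495 µg per sample, in Tris/CHAPS/IGEPAL buffer with protease inhibitors) was treated in triplicate with compound over a concentration series or DMSO for 3 h, then with Biotin-Ahx-Ub-VS (0.5 µM final) for 1 h. Labelled DUBs were NeutrAvidin-enriched, digested with LysC and trypsin, and run by diaPASEF LC-MS/MS. Spectronaut label-free protein quantities were global-median-normalised. Values are average log2 ratios compound/DMSO from an unpaired t-test, using proteins with ≥2 unique peptides.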

[7] = compound: ClCC(=O)N[C@@H]1CCCc2ccccc12
Outline: as §2

[8] = compound: ClCC(=O)N[C@H]1CCCc2ccccc12
Outline: as §2

[9] = compound: CCC1N(CCc2cc(OC)c(Cl)cc12)C(=O)CCl
Outline: as §1

[10] = compound: CCCC1N(CCc2cc(OC)c(OC)cc12)C(=O)CCl
Outline: as §1

Measured: log2 ratio of Biotin-Ahx-Ub-VS probe labelling

ALG13 (UniProt Q9NP73)
Chain of UniProt Q9NP73 (Q9NP73 whole entry): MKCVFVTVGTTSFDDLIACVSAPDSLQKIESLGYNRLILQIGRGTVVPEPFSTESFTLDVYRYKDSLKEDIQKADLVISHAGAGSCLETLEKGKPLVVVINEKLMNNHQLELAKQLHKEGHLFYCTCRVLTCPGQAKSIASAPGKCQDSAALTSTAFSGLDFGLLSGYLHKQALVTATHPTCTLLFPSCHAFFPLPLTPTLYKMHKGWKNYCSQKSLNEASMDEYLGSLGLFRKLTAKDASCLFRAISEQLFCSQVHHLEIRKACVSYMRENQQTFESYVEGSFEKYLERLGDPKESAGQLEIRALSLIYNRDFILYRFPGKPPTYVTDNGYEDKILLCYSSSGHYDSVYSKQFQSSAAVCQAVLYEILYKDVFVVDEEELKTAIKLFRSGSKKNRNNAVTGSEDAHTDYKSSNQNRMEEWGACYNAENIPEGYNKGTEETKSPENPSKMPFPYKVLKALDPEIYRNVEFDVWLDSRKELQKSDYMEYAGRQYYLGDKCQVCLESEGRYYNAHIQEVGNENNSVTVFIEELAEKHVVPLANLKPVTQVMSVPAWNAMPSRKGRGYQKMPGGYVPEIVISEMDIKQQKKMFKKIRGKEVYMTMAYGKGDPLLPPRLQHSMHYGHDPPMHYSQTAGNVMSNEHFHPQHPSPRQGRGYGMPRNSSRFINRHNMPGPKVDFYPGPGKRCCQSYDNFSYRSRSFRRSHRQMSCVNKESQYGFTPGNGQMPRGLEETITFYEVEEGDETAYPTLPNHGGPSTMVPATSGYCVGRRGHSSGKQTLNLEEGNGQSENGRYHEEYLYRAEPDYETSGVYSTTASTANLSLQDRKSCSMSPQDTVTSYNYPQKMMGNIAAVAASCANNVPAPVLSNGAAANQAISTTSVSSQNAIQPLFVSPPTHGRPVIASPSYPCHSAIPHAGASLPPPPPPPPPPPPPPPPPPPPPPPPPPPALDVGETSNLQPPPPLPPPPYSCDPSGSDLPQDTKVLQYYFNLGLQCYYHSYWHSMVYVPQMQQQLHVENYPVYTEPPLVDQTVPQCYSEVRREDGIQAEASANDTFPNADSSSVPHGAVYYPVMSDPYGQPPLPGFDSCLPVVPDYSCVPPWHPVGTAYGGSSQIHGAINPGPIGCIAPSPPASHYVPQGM
inactive: [1]; compound concentration: 50uM 0.393 | [1]; compound concentration: 200uM 0.533 | [2]; compound concentration: 50uM 0.284 | [2]; compound concentration: 200uM 0.203 | [3]; compound concentration: 50uM 0.0225 | [3]; compound concentration: 200uM 0.439 | [4]; compound concentration: 50uM 0.238 | [4]; compound concentration: 200uM -0.0439 | [5]; compound concentration: 50uM 0.11 | [5]; compound concentration: 200uM 0.324 | [6]; compound concentration: 0.78uM 0.19 | [6]; compound concentration: 1.56uM 0.107 | [6]; compound concentration: 3.13uM -0.625 | [6]; compound concentration: 6.25uM -0.155 | [6]; compound concentration: 12.5uM -0.336 | [6]; compound concentration: 25uM -0.19 | [6]; compound concentration: 50uM -0.356 | [6]; compound concentration: 100uM 0.221 | [6]; compound concentration: 200uM -0.15 | [7]; compound concentration: 0.78uM 0.187 | [7]; compound concentration: 1.56uM 0.128 | [7]; compound concentration: 3.13uM 0.146 | [7]; compound concentration: 6.25uM 0.328 | [7]; compound concentration: 12.5uM 0.0757 | [7]; compound concentration: 25uM -0.0189 | [7]; compound concentration: 50uM -0.26 | [7]; compound concentration: 100uM -0.0849 | [7]; compound concentration: 200uM 0.156 | [8]; compound concentration: 0.78uM 0.0472 | [8]; compound concentration: 1.56uM -0.48 | [8]; compound concentration: 3.13uM 0.0655 | [8]; compound concentration: 6.25uM -0.00893 | [8]; compound concentration: 12.5uM -0.0224 | [8]; compound concentration: 25uM 0.337 | [8]; compound concentration: 50uM -0.216 | [8]; compound concentration: 100uM 0.0146 | [8]; compound concentration: 200uM -0.203 | [9]; compound concentration: 50uM 0.0103 | [9]; compound concentration: 200uM 0.0355 | [10]; compound concentration: 50uM 0.0738 | [10]; compound concentration: 200uM 0.242

UniProt P51784
Chain of UniProt P51784 (P51784 whole entry): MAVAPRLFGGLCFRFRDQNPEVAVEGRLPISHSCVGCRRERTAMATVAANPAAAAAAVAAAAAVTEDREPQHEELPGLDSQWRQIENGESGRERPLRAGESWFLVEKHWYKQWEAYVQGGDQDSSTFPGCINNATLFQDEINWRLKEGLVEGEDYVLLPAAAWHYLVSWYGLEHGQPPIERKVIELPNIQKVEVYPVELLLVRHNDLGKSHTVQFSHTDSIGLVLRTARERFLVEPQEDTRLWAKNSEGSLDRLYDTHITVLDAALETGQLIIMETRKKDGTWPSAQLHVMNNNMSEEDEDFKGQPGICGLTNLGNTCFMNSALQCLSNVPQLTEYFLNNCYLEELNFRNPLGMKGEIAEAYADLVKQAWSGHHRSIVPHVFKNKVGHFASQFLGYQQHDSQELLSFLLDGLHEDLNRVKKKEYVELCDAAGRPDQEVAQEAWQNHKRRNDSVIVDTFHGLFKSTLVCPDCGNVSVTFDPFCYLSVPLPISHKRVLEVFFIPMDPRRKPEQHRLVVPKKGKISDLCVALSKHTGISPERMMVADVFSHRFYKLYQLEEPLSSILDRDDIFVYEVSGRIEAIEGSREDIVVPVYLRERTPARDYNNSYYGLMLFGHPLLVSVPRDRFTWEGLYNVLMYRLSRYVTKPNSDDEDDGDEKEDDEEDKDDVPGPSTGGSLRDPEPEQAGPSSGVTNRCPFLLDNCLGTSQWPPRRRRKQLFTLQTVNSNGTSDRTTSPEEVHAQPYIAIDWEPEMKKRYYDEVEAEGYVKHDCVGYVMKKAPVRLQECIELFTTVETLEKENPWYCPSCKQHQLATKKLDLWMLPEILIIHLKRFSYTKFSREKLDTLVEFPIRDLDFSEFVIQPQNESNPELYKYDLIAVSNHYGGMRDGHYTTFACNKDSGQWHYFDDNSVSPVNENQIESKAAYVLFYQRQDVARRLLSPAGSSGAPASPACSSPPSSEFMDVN
active: [10]; compound concentration: 200uM -1.44
inactive: [1]; compound concentration: 50uM 0.031 | [1]; compound concentration: 200uM -0.194 | [2]; compound concentration: 50uM -0.0381 | [2]; compound concentration: 200uM -0.118 | [3]; compound concentration: 50uM 0.0396 | [3]; compound concentration: 200uM -0.389 | [4]; compound concentration: 50uM 0.218 | [4]; compound concentration: 200uM 0.132 | [5]; compound concentration: 50uM 0.157 | [5]; compound concentration: 200uM -0.115 | [6]; compound concentration: 0.78uM -0.0264 | [6]; compound concentration: 1.56uM -0.0198 | [6]; compound concentration: 3.13uM -0.0986 | [6]; compound concentration: 6.25uM 0.0318 | [6]; compound concentration: 12.5uM -0.0982 | [6]; compound concentration: 25uM -0.201 | [6]; compound concentration: 50uM 0.0391 | [6]; compound concentration: 100uM -0.0818 | [6]; compound concentration: 200uM -0.0885 | [7]; compound concentration: 0.78uM -0.219 | [7]; compound concentration: 1.56uM -0.052 | [7]; compound concentration: 3.13uM -0.00301 | [7]; compound concentration: 6.25uM -0.0872 | [7]; compound concentration: 12.5uM -0.0816 | [7]; compound concentration: 25uM 0.00546 | [7]; compound concentration: 50uM -0.0574 | [7]; compound concentration: 100uM -0.00104 | [7]; compound concentration: 200uM -0.228 | [8]; compound concentration: 0.78uM -0.0931 | [8]; compound concentration: 1.56uM -0.0394 | [8]; compound concentration: 3.13uM -0.0291 | [8]; compound concentration: 6.25uM 0.0533 | [8]; compound concentration: 12.5uM -0.077 | [8]; compound concentration: 25uM -0.127 | [8]; compound concentration: 50uM -0.0252 | [8]; compound concentration: 100uM -0.0157 | [8]; compound concentration: 200uM -0.158 | [9]; compound concentration: 50uM -0.0453 | [9]; compound concentration: 200uM -0.739 | [10]; compound concentration: 50uM -0.482

USP4 (UniProt Q13107)
Chain of UniProt Q13107 (Q13107 whole entry): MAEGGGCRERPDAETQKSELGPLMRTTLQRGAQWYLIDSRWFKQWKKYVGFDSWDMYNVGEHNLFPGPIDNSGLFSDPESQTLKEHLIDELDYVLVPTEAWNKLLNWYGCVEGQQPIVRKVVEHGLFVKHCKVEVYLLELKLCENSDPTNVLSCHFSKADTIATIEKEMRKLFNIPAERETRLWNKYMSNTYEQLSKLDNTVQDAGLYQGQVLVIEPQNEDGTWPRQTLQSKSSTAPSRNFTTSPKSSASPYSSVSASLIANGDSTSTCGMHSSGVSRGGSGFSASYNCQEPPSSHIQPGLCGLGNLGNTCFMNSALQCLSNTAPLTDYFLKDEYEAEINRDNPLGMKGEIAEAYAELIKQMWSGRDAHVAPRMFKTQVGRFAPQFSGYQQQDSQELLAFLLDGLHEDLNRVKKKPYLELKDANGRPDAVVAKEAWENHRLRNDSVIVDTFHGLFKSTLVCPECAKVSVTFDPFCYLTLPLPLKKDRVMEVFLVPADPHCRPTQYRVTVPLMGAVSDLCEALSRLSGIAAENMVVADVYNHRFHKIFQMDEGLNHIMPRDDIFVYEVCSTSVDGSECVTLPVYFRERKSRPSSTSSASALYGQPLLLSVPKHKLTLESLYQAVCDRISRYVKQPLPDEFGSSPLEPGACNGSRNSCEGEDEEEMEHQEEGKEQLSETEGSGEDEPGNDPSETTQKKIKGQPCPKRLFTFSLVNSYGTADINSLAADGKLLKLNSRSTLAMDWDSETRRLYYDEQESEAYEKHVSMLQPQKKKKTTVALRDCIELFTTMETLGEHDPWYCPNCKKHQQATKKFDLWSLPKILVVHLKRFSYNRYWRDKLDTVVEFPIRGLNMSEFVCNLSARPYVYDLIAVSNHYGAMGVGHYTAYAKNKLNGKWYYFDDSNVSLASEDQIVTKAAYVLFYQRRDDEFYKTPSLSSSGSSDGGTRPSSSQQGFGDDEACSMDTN
inactive: [1]; compound concentration: 50uM -0.339 | [1]; compound concentration: 200uM -0.482 | [2]; compound concentration: 50uM -0.215 | [2]; compound concentration: 200uM 0.178 | [3]; compound concentration: 50uM -0.548 | [4]; compound concentration: 50uM -0.0561 | [4]; compound concentration: 200uM 0.256 | [5]; compound concentration: 50uM 0.078 | [5]; compound concentration: 200uM -0.359 | [6]; compound concentration: 0.78uM 0.169 | [6]; compound concentration: 1.56uM 0.0194 | [6]; compound concentration: 3.13uM 0.211 | [6]; compound concentration: 6.25uM 0.184 | [6]; compound concentration: 12.5uM 0.134 | [6]; compound concentration: 25uM 0.0663 | [6]; compound concentration: 50uM -0.0777 | [6]; compound concentration: 100uM -0.146 | [6]; compound concentration: 200uM 0.149 | [7]; compound concentration: 0.78uM 0.155 | [7]; compound concentration: 1.56uM 0.0643 | [7]; compound concentration: 3.13uM 0.0496 | [7]; compound concentration: 6.25uM -0.232 | [7]; compound concentration: 12.5uM -0.312 | [7]; compound concentration: 25uM 0.121 | [7]; compound concentration: 50uM -0.0633 | [7]; compound concentration: 100uM 0.0515 | [7]; compound concentration: 200uM -0.637 | [8]; compound concentration: 0.78uM 0.0773 | [8]; compound concentration: 1.56uM 0.0727 | [8]; compound concentration: 3.13uM 0.172 | [8]; compound concentration: 6.25uM -0.243 | [8]; compound concentration: 12.5uM 0.0883 | [8]; compound concentration: 25uM -0.0943 | [8]; compound concentration: 50uM 0.0929 | [8]; compound concentration: 100uM -0.0812 | [8]; compound concentration: 200uM -0.126 | [9]; compound concentration: 200uM 0.334 | [10]; compound concentration: 50uM -0.121 | [10]; compound concentration: 200uM -0.75
active: [3]; compound concentration: 200uM -1.33 | [9]; compound concentration: 50uM -1.04
